# From PubChem BioAssay (Tox21)
# Several values for one entry are separate records, joined by “and”; a condition that tells them apart may be missing. Equal values may be shown once. A number with no mark means an inactive call. Inconclusive results are not listed. A call without a number means that no potency is given here. Activity calls are given as the source filed them. Unless noted, calls follow the shape of the dose curve; as a rule, active = well fitted curve in the direction sought with a large enough effect in the repeat runs; inconclusive = weak or mixed curves; inactive = flat fitted curve, though single readings scatter.
# Experiments:
# [1] = qHTS assay to test for compound auto fluorescence at 535 nm (green) in HEK293 cells (AID 720680); also: potency is read from the fitted curve at half-maximal effect
# [2] = qHTS assay to test for compound auto fluorescence at 460 nm (blue) in HEK293 cell free culture (AID 720681)
# Outline: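 Test compounds were pinned into cell-free culture medium (DMEM with 10% FBS) and fluorescence was read directly at Ex/Em 405/460 nm. Signals were expressed as fluorescence equivalents of triamterene, with DMSO vehicle as control.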
# [3] = qHTS assay to test for compound auto fluorescence at 535 nm (green) in HEK293 cell free culture (AID 720682); also: potency is read from the fitted curve at half-maximal effect
# Outline: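 Using fluorescein as calibrant, autofluorescence was quantified at 485/535 nm in cell-free DMEM containing 10% FBS after pintool addition of compound or vehicle.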
# [4] = qHTS assay to test for compound auto fluorescence at 590 nm (red) in HEK293 cell free culture (AID 720683); also: potency is read from the fitted curve at half-maximal effect
# Outline: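 Tox21 10K library compounds were pinned into cell-free DMEM with 10% FBS and fluorescence was read at excitation 540 nm. Activity is expressed as Rose Bengal sodium equivalency.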
# [5] = qHTS assay to test for compound auto fluorescence at 590 nm (red) in HepG2 cell free culture (AID 720684); also: potency is read from the fitted curve at half-maximal effect
# Outline: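 Ex 540 / Em 590 nm read of compound in cell-free MEM (10% FBS). Rose Bengal sodium reference.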
# [6] = qHTS assay to test for compound auto fluorescence at 460 nm (blue) in HepG2 cell free culture (AID 720685)
# Outline: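 Cell-free plates of MEM plus 10% FBS received 23 nL compound or DMSO vehicle; blue-channel (405/460 nm) intensity scored against triamterene as reference fluorophore.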
# [7] = qHTS assay to test for compound auto fluorescence at 535 nm (green) in HepG2 cell free culture (AID 720686); also: potency is read from the fitted curve at half-maximal effect
# [8] = qHTS assay to test for compound auto fluorescence at 460 nm (blue) in HepG2 cells (AID 720687)
# Outline: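 Cells (2,000/well in MEM with 10% FBS) attached overnight at 37 C, then were exposed to compound or DMSO for 1 hr at 37 C, 5% CO2. Fluorescence read at Ex/Em 405/460 nm, expressed as triamterene-equivalent signal.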
# [9] = molecular target: Glucocorticoid receptor (Homo sapiens) (UniProt P04150); assay: qHTS assay to identify small molecule agonists of the glucocorticoid receptor (GR) signaling pathway (AID 720691; active = well fitted activation curve with a large enough effect in the signal ratio in the repeat runs, not every such curve was filed as active; the % refers to the signal ratio); conditions: GR-bla HeLa, beta-lactamase reporter ratio, 18 h; activation: at 62.4 µM (top of the series)
# Sequence of Glucocorticoid receptor (Homo sapiens) (P04150 whole entry, looked up): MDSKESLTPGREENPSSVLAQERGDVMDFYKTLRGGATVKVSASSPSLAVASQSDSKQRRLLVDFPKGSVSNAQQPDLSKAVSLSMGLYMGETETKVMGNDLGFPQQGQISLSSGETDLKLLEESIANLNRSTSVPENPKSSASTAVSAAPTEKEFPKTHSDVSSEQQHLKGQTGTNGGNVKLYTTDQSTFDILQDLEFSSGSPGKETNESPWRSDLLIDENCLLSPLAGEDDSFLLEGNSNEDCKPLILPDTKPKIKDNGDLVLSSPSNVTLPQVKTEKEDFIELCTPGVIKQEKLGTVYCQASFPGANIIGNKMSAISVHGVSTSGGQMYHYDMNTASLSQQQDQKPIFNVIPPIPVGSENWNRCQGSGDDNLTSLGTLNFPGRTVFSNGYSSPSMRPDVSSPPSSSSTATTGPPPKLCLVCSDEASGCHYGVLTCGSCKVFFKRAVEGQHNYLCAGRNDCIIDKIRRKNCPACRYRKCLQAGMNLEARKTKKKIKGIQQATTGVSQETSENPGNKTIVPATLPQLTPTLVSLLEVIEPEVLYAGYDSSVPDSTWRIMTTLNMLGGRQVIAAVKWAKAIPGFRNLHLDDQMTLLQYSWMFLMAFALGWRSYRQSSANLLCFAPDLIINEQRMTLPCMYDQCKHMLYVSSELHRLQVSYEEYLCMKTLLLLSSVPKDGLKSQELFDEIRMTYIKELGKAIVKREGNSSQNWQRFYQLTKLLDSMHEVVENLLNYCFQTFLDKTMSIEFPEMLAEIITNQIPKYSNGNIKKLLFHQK
# Outline: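 Measures GR pathway activation through a GRE-beta-lactamase reporter stably integrated in HeLa cells, with 18 h compound treatment at 37 C and fluorescence detection using a FRET substrate.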
# [10] = molecular target: Glucocorticoid receptor (Homo sapiens) (UniProt P04150); assay: qHTS assay to identify small molecule antagonists of the glucocorticoid receptor (GR) signaling pathway (AID 720692; active = well fitted inhibition curve with a large enough effect in the signal ratio in the repeat runs, not every such curve was filed as active; the % refers to the signal ratio)
# Outline: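 Tox21 10K library screened in concentration-response for blockade of dexamethasone (5 nM final)-induced GRE-bla reporter activity in HeLa cells; 18 h treatment, fluorescence read.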
# Tags tell the direction and shape of the fitted curve or compound fluorescence and quenching.
smiles,measurement,setting,value
COC(=O)NCCC[Si](OC)(OC)OC,Potency,[1],inactive
same,Potency,[2],inactive
same,Potency,[3],inactive
same,Potency,[4],inactive
same,Potency,[5],inactive
same,Potency,[6],inactive
same,Potency,[7],inactive
same,Potency,[8],inactive
O=C(O)CCCCCCC(=O)O,Potency,[1],inactive
same,Potency,[2],inactive
same,Potency,[3],inactive
same,Potency,[4],inactive
same,Potency,[5],inactive
same,Potency,[6],inactive
same,Potency,[7],inactive
same,Potency,[8],inactive
same,Potency,[9],inactive
O=C(Oc1ccccc1)c1cccc(C(=O)Oc2ccccc2)c1,Potency,[1],inactive
same,Potency,[2],inactive
same,Potency,[3],inactive
same,Potency,[4],inactive
same,Potency,[5],inactive
same,Potency,[6],inactive
same,Potency,[7],inactive
same,Potency,[8],inactive
same,Potency,[9],inactive
CC(=O)Nc1ccc(O)cc1,Potency,[1],inactive
same,Potency,[2],inactive
same,Potency,[3],inactive
same,Potency,[4],inactive
same,Potency,[5],inactive
same,Potency,[6],inactive
same,Potency,[7],inactive
same,Potency,[8],inactive
Oc1ccc(-c2ccc(O)cc2)cc1,Potency,[1],inactive
same,Potency,[2],inactive
same,Potency,[3],inactive
same,Potency,[4],inactive
same,Potency,[5],inactive
same,Potency,[6],inactive
same,Potency,[7],inactive
same,Potency,[8],inactive
same,Potency,[9],inactive
Cc1c(C)n(Cc2ccccc2)c2ccc(C(=O)OCCN(C)C)cc12,Potency,[1],inactive
same,Potency,[2],inactive
same,Potency,[3],inactive
same,Potency,[4],inactive
same,Potency,[5],inactive
same,Potency,[6],inactive
same,Potency,[7],inactive
same,Potency,[8],inactive
same,Potency,[9],inactive
C(=C/c1ccccc1)/c1ccccc1,Potency,[1],inactive
same,Potency,[2],inactive
same,Potency,[3],inactive
same,Potency,[4],inactive
same,Potency,[5],inactive
same,Potency,[6],inactive
same,Potency,[7],inactive
same,Potency,[8],inactive
CCN=C1C=CC(=C(c2ccc(N(CC)CC)cc2)c2ccc(N(CC)CC)cc2)c2ccccc21,Potency,[1],inactive
same,Potency,[2],inactive
same,Potency,[3],inactive
same,Potency,[4],inactive
same,Potency,[5],inactive
same,Potency,[6],inactive
same,Potency,[7],inactive
same,Potency,[8],inactive
CCN(CC)c1ccc(N)cc1,Potency,[1],inactive
same,Potency,[2],inactive
same,Potency,[3],inactive
same,Potency,[4],inactive
same,Potency,[5],inactive
same,Potency,[6],inactive
same,Potency,[7],inactive
same,Potency,[8],inactive
same,Potency,[9],inactive
Cc1c(-c2ccc(O)cc2)n(Cc2ccc(OCCN3CCCCCC3)cc2)c2ccc(O)cc12,Potency,[1],inactive
same,Potency,[2],inactive
same,Potency,[3],inactive
same,Potency,[4],inactive
same,Potency,[5],inactive
same,Potency,[6],inactive
same,Potency,[7],inactive
same,Potency,[8],inactive
CN(C)CCOC(c1ccccc1)c1ccccc1 (tested in a mixture with another compound),Potency,[1],inactive
same,Potency,[2],inactive
same,Potency,[3],inactive
same,Potency,[4],inactive
same,Potency,[5],inactive
same,Potency,[6],inactive
same,Potency,[7],inactive
same,Potency,[8],inactive
same,Potency,[9],inactive
S=C(SSSSSSC(=S)N1CCCCC1)N1CCCCC1,"fluorescence, % of fluorescein",[1],-0.141% [at 18.6 µM]
same,"fluorescence, % of fluorescent control",[2],-0.263% [at 18.6 µM]
same,activity change,[3],"-0.0539% [at 18.6 µM, stronger effect = higher value]"
same,"fluorescence, % of fluorescent control",[4],0.0303% [at 18.6 µM]
same,"fluorescence, % of Rose Bengal",[5],-0.0342% [at 18.6 µM]
same,"fluorescence, % of fluorescent control",[6],-0.225% [at 18.6 µM]
same,"fluorescence, % of fluorescein control",[7],-0.0879% [at 18.6 µM]
same,"fluorescence, % of fluorescent control",[8],0.0837% [at 18.6 µM]
same,Potency,[9],inactive
c1ccc(Nc2cccc3ccccc23)cc1,Potency,[1],inactive
same,Potency,[2],inactive
same,Potency,[3],inactive
same,Potency,[4],inactive
same,Potency,[5],inactive
same,Potency,[6],inactive
same,Potency,[7],inactive
same,Potency,[8],inactive
same,Potency,[9],inactive
CC(COC(=O)c1ccccc1)OC(=O)c1ccccc1 (centres undefined),Potency,[1],inactive
same,Potency,[2],inactive
same,Potency,[3],inactive
same,Potency,[4],inactive
same,Potency,[5],inactive
same,Potency,[6],inactive
same,Potency,[7],inactive
same,Potency,[8],inactive
CCN1CCN(c2cc(-c3ccc(F)cc3)c3c(n2)CCCCCC3)CC1,Potency,[1],inactive
same,Potency,[2],inactive
same,Potency,[3],inactive
same,Potency,[4],inactive
same,Potency,[5],inactive
same,Potency,[6],inactive
same,Potency,[7],inactive
same,Potency,[8],inactive
same,Potency,[9],inactive
NC1(c2ccc(-c3nc4ccn5c(=O)[nH]nc5c4cc3-c3ccccc3)cc2)CCC1,Potency,[1],inactive
same,Potency,[2],inactive
same,Potency,[3],inactive
same,Potency,[4],inactive
same,Potency,[5],inactive
same,Potency,[6],inactive
same,Potency,[7],inactive
same,Potency,[8],inactive
same,Potency,[9],inactive
CC(O)C#CC(C)O (centres undefined),Potency,[1],inactive
same,Potency,[2],inactive
same,Potency,[3],inactive
same,Potency,[4],inactive
same,Potency,[5],inactive
same,Potency,[6],inactive
same,Potency,[7],inactive
same,Potency,[8],inactive
same,Potency,[9],inactive
CCN=c1cc2oc3cc(NCC)c(C)cc3c(-c3ccccc3C(=O)OCC)c-2cc1C,Potency,[1],39.8 µM [fluorescent] (active)
same,Potency,[2],inactive
same,Potency,[3],39.8 µM [fluorescent] (active)
same,Potency,[4],3.16 µM [fluorescent] (active) and 4.47 µM [fluorescent] (active)
same,Potency,[5],2.82 µM [fluorescent] (active) and 3.55 µM [fluorescent] (active)
same,Potency,[6],inactive
same,Potency,[7],39.8 µM [fluorescent] (active)
same,Potency,[8],inactive
Cc1oc(-c2ccccc2)nc1CCOc1ccc(C[C@H](Nc2ccccc2C(=O)c2ccccc2)C(=O)O)cc1,Potency,[1],inactive
same,Potency,[2],inactive
same,Potency,[3],inactive
same,Potency,[4],inactive
same,Potency,[5],inactive
same,Potency,[6],inactive
same,Potency,[7],inactive
same,Potency,[8],inactive
N[C@@H](CSSC[C@H](N)C(=O)O)C(=O)O,Potency,[1],inactive
same,Potency,[2],inactive
same,Potency,[3],inactive
same,Potency,[4],inactive
same,Potency,[5],inactive
same,Potency,[6],inactive
same,Potency,[7],inactive
same,Potency,[8],inactive
same,Potency,[9],inactive
O=C1OC(=O)c2cccc3cccc1c23,Potency,[1],inactive
same,Potency,[2],inactive
same,Potency,[3],inactive
same,Potency,[4],inactive
same,Potency,[5],inactive
same,Potency,[6],inactive
same,Potency,[7],inactive
same,Potency,[8],inactive
same,Potency,[9],inactive
CCCCC(CC)COC(=O)c1ccc(O)cc1 (centres undefined),Potency,[1],inactive
same,Potency,[2],inactive
same,Potency,[3],inactive
same,Potency,[4],inactive
same,Potency,[5],inactive
same,Potency,[6],inactive
same,Potency,[7],inactive
same,Potency,[8],inactive
CCN(CC)CCOC(=O)C1(C2CCCCC2)CCCCC1,Potency,[1],inactive
same,Potency,[2],inactive
same,Potency,[3],inactive
same,Potency,[4],inactive
same,Potency,[5],inactive
same,Potency,[6],inactive
same,Potency,[7],inactive
same,Potency,[8],inactive
same,Potency,[9],inactive
same,Potency,[10],inactive
